According to ChEMBL document CHEMBL3988442, “University of Dundee, Small-Polar-MMV Screening Library” (2021):
Among all 53,000 compounds or so, about 900 (1.7%) showed an effect of 50% or more. The sample as a whole holds a higher share of strong results than the screen did.

Tested on: Mycobacterium tuberculosis
Assay: Cornell - Phenotypic assay to identify agents that inhibit growth of Mycobacterium tuberculosis
Format: functional
Design: scale not given: direction of the effect not stated beside the values
Details: 10 mM as filed; unlikely as a test dose

SMILES	Percent Effect [%]
CC(C)N1CCCC1c1nc(N(C)C)ncc1I (stereo not drawn)	5.368
COc1cccc(CC(C)NC(=O)NCc2ccn(C)c2)c1 (stereo not drawn)	85.29
CNC(=O)NC(=O)CN(C)C(c1cccnc1)c1ccc(F)cc1F (stereo not drawn)	14.91
COc1ccc(SCC2CNc3nc4ccccc4c(=O)n32)cc1 (stereo not drawn)	44.86
NC(=O)CSCC(=O)NCC1CCCC1	-10.13
CSc1[nH]c(=O)c(C(=O)N2CCCC2c2cccs2)cc1C#N (stereo not drawn)	17.36
CN1CCC(Cc2cc(N(C)C)ncn2)C1 (stereo not drawn)	2.45
Fc1cnc(N2CC3(CCN(Cc4ccsc4)C3)C2)nc1.O=C(O)C(F)(F)F	30.35
COCCNS(=O)(=O)c1ccc(CNc2ncccc2C#N)cc1	9.617
Cc1nn(C)c(Cl)c1C1CCCN1Cc1noc(C2CC2)n1 (stereo not drawn)	-6.241
CCc1c(C)nc(-n2nc(-c3cccs3)cc2N)[nH]c1=O	106.9
Cc1ccc(S(=O)(=O)NCCNc2cc(-n3cccc3)ncn2)c(C)c1	53.05
COc1cccc2c3c(c(=O)n(C)c12)CCC(C)(C)O3	52.61
CC(C)c1n[nH]c(C(=O)Nc2ccnn2C(C)C)c1Br	-19.54
O=C(Nc1ccccc1)[C@H]1C[C@@H]2CN(Cc3cccnc3)C[C@H]1O2	15.91
Cc1cnn(CC2CCCN2C(=O)c2ccc3nnc(C)n3c2)c1 (stereo not drawn)	107.3
Cc1nc(NCCO)cc(C(C)Cn2nc(C)c(C)c2C)n1 (stereo not drawn)	-14.61
N#Cc1ccc(N2CCC3(CC2)CC(OCc2cccnc2)CO3)cc1.O=C(O)C(F)(F)F (stereo not drawn)	25.8
CC(C)c1cc(NC(=O)c2ccc(NC3CC3)nc2)[nH]n1	-6.556
Cc1noc(C)c1C(=O)N1CCCC1(C)C(=O)NC1CCCC1 (stereo not drawn)	-3.819
CC(=O)N1CCO[C@@H]2CN(S(=O)(=O)c3ccc(C)cc3)CC[C@@H]2C1	-25.36
O=C(NCCCN1CCOCC1)Nc1cnc2cc(Cl)ccc2c1O	32.37
CCC1c2cccn2CCN1C(=O)c1ccc2nonc2c1 (stereo not drawn)	10.7
O=C1CN([C@@H]2CC[C@@H](NS(=O)(=O)c3ccccc3F)[C@H]2O)CCN1	-3.18
COc1ccccc1-c1nnc2n1NC(N)=C(C#N)S2	6.444
Cc1ccccc1CN1CCCN(C(=O)c2ccn(C)c(=O)c2)CC1	-39.51
CN(Cc1noc(-c2ccccc2)n1)C(=O)CSc1nnc(N)s1	-22.54
COCCNc1cc(-c2ccccc2S(N)(=O)=O)c2cc[nH]c2n1	21.18
